{
  "source": "PubChem BioAssay (NCATS)",
  "note": "Results filed as inconclusive are left out. Where a call stands in place of a potency, no number is given. Calls of active or inactive are those of the source. Calls come from the whole dose curve; as a rule, active = well fitted cell-killing curve with a large enough effect; inconclusive = small, poorly fitted or top-dose-only effect; inactive = flat fitted curve, though single readings scatter. Potency is the fitted concentration of half-maximal effect.",
  "data": [
    {"experiment": "Cell Viability - LYMP2-009 (AID 968); note: nearly all actives have a fitted effect of over 55% in size", "conditions": "LYMP2-009 lymphoblastoid cell viability; series mostly up to 92.2 µM", "description": "NIH Chemical Genomics Center [NCGC]\nNIH Molecular Libraries Screening Centers Network [MLSCN]\nNational Institutes of Environmental Health Sciences [NIEHS]\nNational Toxicology Program [NTP]\nWe have developed a 1536-well cell-based assay for quantitative high throughput screening (qHTS) against a number of cell lines to determine in vitro cytotoxicity of small molecules. This particular assay uses a human lymphoblastoid cell line (LYMP2-009) purchased from Coriell Institute for Medical Research.\nNCGC Assay Protocol Summary:\nThe CellTiter-Glo luminescent cell viability assay (Promega) is a homogeneous method to measure the number of viable cells in culture. The end point readout of this assay is based on quantitation of intracellular ATP, an indicator of metabolic activity, using the luciferase reaction. Luciferase catalyzes the oxidation of beetle Luciferin to oxyluciferin and light in the presence of ATP. The luminescent signal is proportional to amount of ATP present.\nUsing the CellTiter-Glo luminescent cell viability assay, the amount of cellular ATP was measured in the lymphoblastoid cell line with complete culture medium following compound treatment for 24 hours. The assay was performed in opaque white Kalypsys 1536-well plates. In the screen, tetraoctylammonium bromide was used as positive control. Library compounds were measured for their ability to cause acute toxicity in the cell line, as reflected by a decrease in intracellular ATP levels, in a concentration-dependent manner. […] AC50 values were determined from concentration-response data modeled with the standard Hill equation.\nqHTS protocol for CellTiter Glo lymphoblastoid cellular assay\n[Step] [Parameter] [Value] [Description]\n1. Reagent; 5 uL; 2500 lymphoblastoid cells/well\n2. Time; 5 hr; 37 C incubation\n4. Controls; 23 nL; Tetraoctylammonium bromide 6.4pM to 92 uM\n5. Time; 24 hr; 37 C incubation\n6. Reagent; 5 uL; CellTiter Glo reagent\n7. Time; 30 min; Room Temperature\n8. Detection; Luminescence; Viewlux plate reader\nKeywords: cell viability, cytotoxicity, lymphoblastoid cell line, luminescence, NTPHTS, NTPHTS_NCGC, NIEHS, DSSTox, MLSMR, MLSCN, NIH Roadmap, qHTS, NCGC", "values": [
      {"smiles": "O=c1c(O)c(-c2ccc(O)cc2)oc2cc(O)cc(O)c12", "Potency": "inactive"},
      {"smiles": "CCCNC(=O)NS(=O)(=O)c1ccc(Cl)cc1", "Potency": "inactive"},
      {"smiles": "CC(=O)O[C@]1(C(C)=O)CC[C@H]2[C@@H]3C=C(Cl)C4=CC(=O)[C@@H]5C[C@@H]5[C@]4(C)[C@H]3CC[C@@]21C", "Potency": "inactive"},
      {"smiles": "O=c1[nH]cnc2c1ncn2[C@H]1CC[C@@H](CO)O1", "Potency": "inactive"},
      {"smiles": "O=c1c(-c2ccc(O)cc2)coc2cc(O)ccc12", "Potency": "inactive"},
      {"smiles": "CCCCC1C(=O)N(c2ccccc2)N(c2ccccc2)C1=O", "Potency": "inactive"},
      {"smiles": "O=C1NC(=O)C(c2ccccc2)(c2ccccc2)N1", "Potency": "inactive"},
      {"smiles": "CCn1cc(C(=O)O)c(=O)c2ccc(C)nc21", "Potency": "inactive"},
      {"smiles": "CC/C(=C(\\c1ccccc1)c1ccc(OCCN(C)C)cc1)c1ccccc1", "Potency": "50.1 µM (active)"},
      {"smiles": "CN(C)CCC(c1ccccc1)c1ccccn1", "note": "(configuration not stated)", "Potency": "inactive"},
      {"smiles": "O=C(O)Cc1cccc2ccccc12", "Potency": "inactive"},
      {"smiles": "CC(=O)c1ccc(S(=O)(=O)NC(=O)NC2CCCCC2)cc1", "Potency": "inactive"}
    ]}
  ]
}
